Results on 33 compounds are retold here after PubChem BioAssay (NCATS).

Molecules are shown by their SMILES. Inconclusive results are not listed. The source made the active and inactive calls. Unless noted, calls follow the shape of the dose curve; as a rule, active = well fitted curve in the direction sought with a large enough effect; inconclusive = small, poorly fitted or top-dose-only effect, or another doubt; inactive = no such curve, though single readings can be large; an effect the other way counts as inactive or inconclusive.

The target of experiment [1] is Cytochrome P450 2D6 (Homo sapiens) (UniProt P10635). Kind of experiment: Cytochrome P450 family 2 subfamily D member 6 (CYP2D6) small molecule antagonists: luciferase biochemical (cell-free) qHTS assay (AID 1645840; active = well fitted curve in the direction sought with a large enough effect in the repeat runs; an effect the other way counts as inactive or inconclusive; also: nearly all actives have a fitted effect of over 55% in size; also: potency is read from the fitted curve at half-maximal effect; as to activity change, negative = inhibition: % is scaled to controls: 0 for no effect and ±100 for the full control effect). The method, boiled down:
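P450-Glo CYP2D6 system: proluciferin substrate converted by enzyme to luciferin, read by luminescence proportional to activity. Enzyme-substrate mix with compound 10 min at room temperature, then NADPH regeneration 1 h before detection reagent.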
A general note: Quantitative high-throughput screening tests each substance at several concentrations.

For experiment [2], the target named is Cytochrome P450 2C9 (Homo sapiens) (UniProt P11712). Description: Cytochrome P450 family 2 subfamily C member 9 (CYP2C9) small molecule antagonists: luciferase biochemical (cell-free) qHTS assay (AID 1645842; active = well fitted curve in the direction sought with a large enough effect in the repeat runs; an effect the other way counts as inactive or inconclusive; also: nearly all actives have a fitted effect of over 55% in size; also: potency is read from the fitted curve at half-maximal effect; as to activity change, negative = inhibition: % is scaled to controls: 0 for no effect and ±100 for the full control effect). In short, it runs like this:
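P450-Glo CYP2C9 system: proluciferin substrate with enzyme in mix containing 0.4% BSA, 10 min at room temperature, then NADPH regeneration solution added and incubated 1 h at 37C. Detection reagent stopped reaction; luminescence read after 20 min as RLU.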

The next experiment concerns the target Papain (Carica papaya) (UniProt P00784). Description: Primary qHTS assay for inhibitors of the protease papain (AID 1645873).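 Also: papain turnover of Z-FR-AMC read as the AMC fluorescence gain over 10 min; % is scaled to controls: 0 for no effect and ±100 for the full control effect.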
A short description of experiment [3]: Primary qHTS for inhibitors of nuclear receptor binding SET domain protein 2 (NSD2) in an isogenic RCH-ACV NSD2 p.E1099K mutant (9B) (AID 1645876). Also: nearly all actives have a fitted effect of over 70% in size. Also: potency is read from the fitted curve at half-maximal effect.
Experiment [4] in a line: Primary qHTS for inhibitors of nuclear receptor binding SET domain protein 2 (NSD2) in an RCH-ACV wild type WT cells (2C) (AID 1645877). Also: nearly all actives have a fitted effect of over 70% in size. Also: potency is read from the fitted curve at half-maximal effect.
The nature of experiment [5]: NCATS anti-infectives library activity on HEK293 viability as a counter-qHTS vs the C. elegans viability qHTS (AID 1745854). Also: % is scaled to controls: 0 for no effect and ±100 for the full control effect. In short, it runs like this:
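Cytotoxicity counter-screen to a worm viability qHTS: CellTiter-Glo luminescence read 10 min after reagent addition. Compounds (final up to 41.7 uM, a 1:5 dilution series) incubated 24 hr at 37C with 1,500 HEK293 cells per well; digitonin control.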

Experiment [6] can be described thus: NCATS anti-infectives library activity on the primary C. elegans qHTS viability assay (AID 1745855; calls by dose curve). The settings on record: C. elegans worm area imaging, day 7; at 41.8 µM (top of the series). In short, it runs like this:
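GFP read-out by 488 nm laser cytometry at day 0, 3 and 7, gated on object perimeter, area and peak intensity, scored viability of PE254-GFP-FLuc worms exposed to compound in S medium with bacterial capsules at 21 °C.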

Experiment [7] addresses Cytochrome P450 3A4 (Homo sapiens) (UniProt P08684). Description: Cytochrome P450 family 3 subfamily A member 4 (CYP3A4) small molecule antagonists: luciferase qHTS assay (AID 1645841; active = well fitted curve in the direction sought with a large enough effect in the repeat runs; an effect the other way counts as inactive or inconclusive; also: nearly all actives have a fitted effect of over 45% in size). In short, it runs like this: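 P450-Glo CYP3A4 enzyme with proluciferin substrate was preincubated with DMSO-dissolved compounds for 10 min at room temperature. NADPH regeneration solution started a 1 h reaction. Detection reagent stopped it, and luminescence was read after 20 min.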

Experiment [8] concerns the target N-terminal Xaa-Pro-Lys N-methyltransferase 1 (Homo sapiens) (UniProt Q9BV86). Kind of experiment: Confirmatory qHTS for Inhibitors of N-terminal methyltransferase 1 (NTMT1): MTaseGlo Assay (AID 1645874). Also: potency is read from the fitted curve at half-maximal effect; nearly all actives have a fitted effect of over 65% in size. The settings on record: NTMT1 enzyme, MTase-Glo SAH luminescence. The method, boiled down: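 Room-temperature NTMT1 reaction, 30 min, with 100 uM SAM and 1 uM SPKRIA substrate; enzyme 125 nM. Read-out: MTase-Glo luminescence, normalized to no-enzyme and DMSO controls.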

Experiment [9] deals with Catechol O-methyltransferase (Homo sapiens) (UniProt P21964). Description: Confirmatory Screen for Target Class Profiling of Small Molecule Inhibitors of Methyltransferases (AID 1745852; calls by dose curve). The note with it: MTase-Glo luminescence, SAH detection, recombinant enzyme; measured here: COMT max response; stronger effect = lower value.
Experiment [10] concerns the target Guanidinoacetate N-methyltransferase (Homo sapiens) (UniProt Q14353). Described as above. The note with it: MTase-Glo luminescence, SAH detection, recombinant enzyme; at 57.3 µM (top of the series).
In experiment [11] the target is Nicotinamide N-methyltransferase (Homo sapiens) (UniProt P40261). Described as above. The settings on record: MTase-Glo luminescence, SAH detection, recombinant enzyme; measured here: NNMT max response; stronger effect = lower value.
The target of experiment [12] is Phenylethanolamine N-methyltransferase (Homo sapiens) (UniProt P11086). The experiment is described as above. The settings on record: MTase-Glo luminescence, SAH detection, recombinant enzyme; measured here: PNMT max response; stronger effect = lower value.
Chain of Phenylethanolamine N-methyltransferase (Homo sapiens) (P11086 whole entry, looked up): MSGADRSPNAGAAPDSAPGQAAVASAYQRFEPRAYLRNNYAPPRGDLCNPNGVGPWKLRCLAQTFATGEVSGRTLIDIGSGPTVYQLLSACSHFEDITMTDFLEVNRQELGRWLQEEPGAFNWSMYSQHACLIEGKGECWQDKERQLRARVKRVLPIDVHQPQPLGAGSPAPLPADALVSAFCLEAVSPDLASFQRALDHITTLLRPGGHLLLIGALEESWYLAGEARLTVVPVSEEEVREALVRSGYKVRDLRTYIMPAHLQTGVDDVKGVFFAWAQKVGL

Chain of Cytochrome P450 2C9 (Homo sapiens) (P11712 whole entry, looked up): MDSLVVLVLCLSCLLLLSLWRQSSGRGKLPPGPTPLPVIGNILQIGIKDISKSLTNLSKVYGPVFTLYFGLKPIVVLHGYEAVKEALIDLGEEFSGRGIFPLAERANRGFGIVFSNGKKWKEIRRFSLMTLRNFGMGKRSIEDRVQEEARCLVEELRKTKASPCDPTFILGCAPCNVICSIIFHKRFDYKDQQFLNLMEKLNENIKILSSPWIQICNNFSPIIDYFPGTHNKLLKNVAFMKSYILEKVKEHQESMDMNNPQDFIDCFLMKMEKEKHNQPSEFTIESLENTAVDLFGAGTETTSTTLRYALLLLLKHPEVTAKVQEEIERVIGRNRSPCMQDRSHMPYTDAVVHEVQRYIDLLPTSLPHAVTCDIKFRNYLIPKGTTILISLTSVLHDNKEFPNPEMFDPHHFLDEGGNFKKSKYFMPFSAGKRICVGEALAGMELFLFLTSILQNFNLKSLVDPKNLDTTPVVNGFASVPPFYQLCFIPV
Chain of Papain (Carica papaya) (P00784 whole entry, looked up, the tested form may be a part): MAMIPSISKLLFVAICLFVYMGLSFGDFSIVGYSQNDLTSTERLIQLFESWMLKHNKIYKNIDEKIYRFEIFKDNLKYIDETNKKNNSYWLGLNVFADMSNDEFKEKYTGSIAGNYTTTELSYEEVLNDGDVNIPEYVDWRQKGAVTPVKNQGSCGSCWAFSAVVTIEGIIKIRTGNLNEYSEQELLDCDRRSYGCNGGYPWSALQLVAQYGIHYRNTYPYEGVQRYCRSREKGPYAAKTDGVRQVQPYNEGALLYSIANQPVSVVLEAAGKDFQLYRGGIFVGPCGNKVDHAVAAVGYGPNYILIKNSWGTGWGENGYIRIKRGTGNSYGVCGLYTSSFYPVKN
Chain of Cytochrome P450 2D6 (Homo sapiens) (P10635 whole entry, looked up): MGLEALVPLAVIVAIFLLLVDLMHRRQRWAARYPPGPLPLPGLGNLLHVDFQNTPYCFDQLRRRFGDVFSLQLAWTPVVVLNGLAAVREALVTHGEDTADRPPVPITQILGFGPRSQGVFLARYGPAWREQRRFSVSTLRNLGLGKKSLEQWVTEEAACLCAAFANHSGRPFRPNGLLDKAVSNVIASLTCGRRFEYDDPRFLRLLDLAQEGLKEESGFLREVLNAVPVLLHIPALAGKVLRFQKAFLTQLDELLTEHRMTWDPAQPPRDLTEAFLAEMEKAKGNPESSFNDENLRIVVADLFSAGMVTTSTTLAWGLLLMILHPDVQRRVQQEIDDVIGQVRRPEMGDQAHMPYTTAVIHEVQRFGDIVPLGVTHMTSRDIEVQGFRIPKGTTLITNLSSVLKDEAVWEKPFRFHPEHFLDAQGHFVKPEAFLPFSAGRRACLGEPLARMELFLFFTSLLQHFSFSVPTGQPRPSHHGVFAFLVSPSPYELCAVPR
Chain of Cytochrome P450 3A4 (Homo sapiens) (P08684 whole entry, looked up): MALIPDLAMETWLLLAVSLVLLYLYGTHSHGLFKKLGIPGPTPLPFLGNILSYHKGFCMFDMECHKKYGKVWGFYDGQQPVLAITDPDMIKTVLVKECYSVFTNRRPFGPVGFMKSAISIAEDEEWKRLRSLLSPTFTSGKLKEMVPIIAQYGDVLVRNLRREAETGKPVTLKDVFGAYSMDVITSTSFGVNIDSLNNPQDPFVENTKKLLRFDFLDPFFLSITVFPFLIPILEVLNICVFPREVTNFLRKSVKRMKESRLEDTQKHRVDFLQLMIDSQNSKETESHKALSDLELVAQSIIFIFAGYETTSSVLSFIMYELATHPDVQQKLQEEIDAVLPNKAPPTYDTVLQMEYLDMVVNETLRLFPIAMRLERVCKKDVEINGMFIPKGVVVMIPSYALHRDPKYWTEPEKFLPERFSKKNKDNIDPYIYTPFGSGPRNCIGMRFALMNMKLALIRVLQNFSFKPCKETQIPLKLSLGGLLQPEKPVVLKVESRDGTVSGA
Chain of N-terminal Xaa-Pro-Lys N-methyltransferase 1 (Homo sapiens) (Q9BV86 whole entry, looked up): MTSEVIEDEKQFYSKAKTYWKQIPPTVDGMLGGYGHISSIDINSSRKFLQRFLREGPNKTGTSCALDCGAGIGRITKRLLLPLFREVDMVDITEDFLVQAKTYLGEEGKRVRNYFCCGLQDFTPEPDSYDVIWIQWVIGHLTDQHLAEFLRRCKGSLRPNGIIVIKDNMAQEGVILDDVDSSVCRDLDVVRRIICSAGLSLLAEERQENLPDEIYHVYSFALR
Chain of Catechol O-methyltransferase (Homo sapiens) (P21964 whole entry, looked up): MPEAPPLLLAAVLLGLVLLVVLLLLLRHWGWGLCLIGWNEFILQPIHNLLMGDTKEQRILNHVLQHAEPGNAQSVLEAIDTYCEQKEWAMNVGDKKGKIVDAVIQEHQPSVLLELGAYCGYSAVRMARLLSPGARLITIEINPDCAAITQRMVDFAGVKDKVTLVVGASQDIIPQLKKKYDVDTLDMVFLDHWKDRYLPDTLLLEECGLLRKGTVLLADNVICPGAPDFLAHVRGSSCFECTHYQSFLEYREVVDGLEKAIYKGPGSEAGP
Chain of Nicotinamide N-methyltransferase (Homo sapiens) (P40261 whole entry, looked up): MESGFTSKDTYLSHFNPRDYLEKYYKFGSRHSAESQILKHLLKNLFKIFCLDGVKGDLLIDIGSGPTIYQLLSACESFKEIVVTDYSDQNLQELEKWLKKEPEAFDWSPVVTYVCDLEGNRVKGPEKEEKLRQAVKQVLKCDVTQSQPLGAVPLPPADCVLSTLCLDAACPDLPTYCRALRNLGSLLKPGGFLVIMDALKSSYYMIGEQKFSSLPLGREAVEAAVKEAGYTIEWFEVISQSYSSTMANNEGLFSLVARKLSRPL

In the case of `CCCCc1ncc(/C=C(\Cc2cccs2)C(=O)O)n1Cc1ccc(C(=O)O)cc1`, the Potency result (in experiment [1]; in [2]; with Papain (Carica papaya); in experiment [3]; in experiment [4]) was “inactive” in each case. The outcome in [5] and in experiment [6] was “inactive” throughout.
On to `CC(=O)NC(Cc1ccccc1)C(=O)O` (configuration not stated), for which the Potency entry in experiment [1], in experiment [2], in experiment [3] and in experiment [4] was “inactive” throughout. Moreover, in [7], the outcome is “inactive”.
Consider `O=C1NC(=O)[C@@]2(CCOc3ccc(F)cc32)N1`, for which the Potency result (in [1]; in experiment [2]; in the experiment with Papain (Carica papaya); in [3]; in [4]) was “inactive” each time.
Turning to `CC(=O)c1ccc2c(c1)N(CCCN(C)C)c1ccccc1S2`, the Potency in experiment [1] was 0.436 µM (active). Besides, the Potency result (in experiment [2]; in the experiment with Papain (Carica papaya)) was “inactive” each time.
As to `O=C1NS(=O)(=O)c2ccccc21`, the Potency result in [1] and in [2] was “inactive” each time.
Consider `CC(CN1c2ccccc2Sc2ccccc21)N(C)C` (configuration not stated), for which the Potency in [1] was 2.45 µM (active); in [3], 16.8 µM (active). The Potency result (in experiment [2]; with Papain (Carica papaya)) was “inactive” in each case. Besides, in experiment [5], the outcome was “inactive”.
Regarding `COc1ccc2[nH]c(S(=O)Cc3ncc(C)c(OC)c3C)nc2n1` (configuration not stated), the Potency entry in experiment [1], in experiment [3] and in experiment [4] was “inactive” in each case. Further, the Potency in experiment [2] is 10.7 µM (active); in experiment [8], 35.5 µM (active).
Regarding `CC(C)C(=O)c1c(C(C)C)nn2ccccc12`, the Potency entry (in [1]; in experiment [2]; in the experiment with Papain (Carica papaya); in experiment [3]; in experiment [4]) was “inactive” throughout.
Regarding `NC(N)=NCCC[C@H](N)C(=O)O`, the values for the activity change, negative = inhibition in experiment [1], in [2] and in experiment [10] were 2.59% [at 4.83 µM] (inactive), -6.78% [at 4.83 µM] (inactive) and -1.16%, respectively. Besides, the Potency result with Papain (Carica papaya) was “inactive”. Further, the outcome in [3] was “inactive [at 4.96 µM]”. Further, the activity in experiment [9] is 6.47%; in experiment [11] it was -0.737%; in experiment [12] it was 6.66%.
Regarding `C=Cc1c(C)c2cc3[nH]c(cc4nc(cc5nc(cc1[nH]2)C(C)=C5CCC(=O)O)C(CCC(=O)O)=C4C)c(C)c3C=C`, the Potency result (in experiment [1]; in experiment [2]; with Papain (Carica papaya)) was “inactive” in each case. Moreover, the outcome in [7] was “inactive”. Further, the Potency in [8] was 34.5 µM (active).
Regarding `O=C(Oc1ccccc1C(=O)O)c1ccccc1O`, the Potency result in experiment [1], in experiment [2], in experiment [3] and in [4] was “inactive” in each case.
On to `CC1(C)[C@@H]2CC[C@@]1(C)C(=O)C2`, for which the Potency result in experiment [1], in experiment [2], in experiment [3] and in [4] was “inactive” in each case.
`O=C1c2c(O)cccc2Cc2cccc(O)c21`: the Potency entry in experiment [1], in [2], in [3] and in experiment [4] was “inactive” throughout.
In the case of `Oc1cn2c(n1)Nc1ccc(Cl)c(Cl)c1C2`, the Potency result in experiment [1], in [3] and in experiment [4] was “inactive” in each case. Further, the Potency in experiment [2] is 6.74 µM (active).
Take `O=S(=O)(O)c1cc(I)c(O)c2ncccc12`: the Potency entry in experiment [1], in experiment [2], in [3] and in experiment [4] was “inactive” throughout.
Take `C[C@H]1O[C@H](O[C@H]2[C@H](O)[C@@H](O)[C@@H](O[C@H]3[C@H](O)[C@@H](O)[C@H](O)O[C@@H]3CO)O[C@@H]2CO)[C@H](O)[C@@H](O)[C@@H]1N[C@H]1C=C(CO)[C@@H](O)[C@H](O)[C@H]1O`: the Potency result in [1], in [2], in [3] and in experiment [4] was “inactive” in each case.
Consider `OCC(CO)N[C@H]1C[C@](O)(CO)[C@@H](O)[C@H](O)[C@H]1O`, for which the Potency entry in experiment [1], in [2], in experiment [3] and in experiment [4] was “inactive” in each case.
On to `COc1cc(C(=O)N2CCOCC2)cc(OC)c1OC`, for which the Potency entry in [1], in [2], in experiment [3] and in [4] was “inactive” in each case.
On to `NC(=O)c1ncn([C@@H]2O[C@H](CO)[C@@H](O)[C@H]2O)c1N`, for which the Potency result in experiment [1], in experiment [2], in experiment [3] and in [4] was “inactive” each time.
Turning to `CN(C)CCCO[C@@H]1[C@H]2OC(C)(C)O[C@H]2O[C@@H]1C(O)CO` (some centres not stated), the Potency result in [1], in experiment [2], in [3] and in experiment [4] was “inactive” in each case.
As to `C[C@@H]1CCN(C(=O)[C@H](CCCN=C(N)N)NS(=O)(=O)c2cccc3c2NC[C@H](C)C3)[C@@H](C(=O)O)C1`, the Potency result in experiment [1], in experiment [2], in [3] and in experiment [4] was “inactive” each time.
As to `CC[N+](CC)(CC)CCOc1ccc(/C=C/c2ccccc2)cc1`, the Potency was 0.617 µM (active) in experiment [1], 2.11 µM (active) in experiment [3] and 1.88 µM (active) in [4]. The Potency result in [2] is “inactive”.
For `CC12CCC(CC1)C(C)(C)O2`, in that order: “inactive”, “inactive”, “inactive” and “inactive”.
For `CC[C@@]1(c2ccccc2)NC(=O)N(C)C1=O`, the Potency entry in [1], in [2], in experiment [3] and in experiment [4] was “inactive” in each case.
In the case of `O=C(CCCN1CCN(c2ccccn2)CC1)c1ccc(F)cc1`, the results for the Potency in experiment [1] and in experiment [2] were 15.5 µM (active) and 12.3 µM (active), respectively. Further, the Potency entry in experiment [3] and in [4] was “inactive” in each case.
Take `CCN(CC)C(=O)Nc1ccc(OCC(O)CNC(C)(C)C)c(C(C)=O)c1` (configuration not stated): the Potency entry in experiment [1], in experiment [2], in [3] and in experiment [4] was “inactive” in each case.
`Oc1cccc(O)c1`: the Potency entry in experiment [1], in [2], in experiment [3] and in [4] was “inactive” each time.
Consider `O=c1cc[nH]c(=O)[nH]1`, for which the Potency result in experiment [1], in [2], in [3] and in [4] was “inactive” in each case.
Consider `NS(=O)(=O)c1cc2c(cc1Cl)NC(CSCc1ccccc1)=NS2(=O)=O`, for which the Potency in [1] is 13.8 µM (active); in experiment [2], 5.49 µM (active). The Potency entry in [3] and in experiment [4] was “inactive” throughout.
Consider `CCOc1ccc2ccccc2c1C(=O)N[C@@H]1C(=O)N2[C@@H]1SC(C)(C)[C@@H]2C(=O)O`, for which the Potency entry in experiment [1], in experiment [2], in experiment [3] and in experiment [4] was “inactive” each time.
Take `CCN(CC)CCNC(C(=O)OCCC(C)C)c1ccccc1` (configuration not stated): the Potency in experiment [1] is 0.776 µM (active). Also, the Potency result in experiment [2], in [3] and in experiment [4] was “inactive” in each case.
With `O=C(O)c1ccccc1-c1ccc(C(F)(F)F)cc1`, the Potency result in [1], in experiment [2], in [3] and in experiment [4] was “inactive” throughout.
In the case of `Cc1cc(O)cc2c1O[C@](C)(CCC[C@H](C)CCC[C@H](C)CCCC(C)C)CC2`, the Potency entry in experiment [1], in [2], in experiment [3] and in experiment [4] was “inactive” each time.
